Records with an inconclusive call do not appear. Values without a mark were called inactive. Activity calls are given as the source filed them. Unless noted, calls come from the whole dose curve; as a rule, active = well fitted curve in the direction sought with a large enough effect in the repeat runs; inconclusive = weak or mixed curves; inactive = no such curve, though single readings can be large; an effect the other way counts as inactive or inconclusive.

Test [1] can be described thus: qHTS assay to identify small molecule antagonists of the thyroid receptor (TR) signaling pathway - cell viability counter screen (AID 743064). Note: nearly all actives have a fitted effect of over 50% in size. Note: potency is the fitted concentration of half-maximal effect. Summed up: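 Fluorescence from CellTiter-Fluor, added after 23.5 h exposure at 37 °C, reported viability of GH3.TRE-Luc cells co-treated with compound and 1 nM T3. Measured in the same wells as the luciferase TR readout.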
Test [2] can be described thus: qHTS assay to identify small molecule antagonists of the thyroid receptor (TR) signaling pathway (AID 743065). Note: nearly all actives have a fitted effect of over 55% in size. Note: potency is the fitted concentration of half-maximal effect. Summed up:
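GH3.TRE-Luc rat pituitary cells carrying two TR response elements driving luciferase were plated for 4 h, given compound plus 1 nM T3 (final), and incubated 23.5 h at 37 C. ONE-Glo luminescence measured reporter inhibition; CellTiter-Fluor fluorescence tracked cytotoxicity.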

The test system of test [3] is thyroid hormone receptor (rat, GH3 cells). The test is described as follows: qHTS assay to identify small molecule agonists of the thyroid receptor (TR) signaling pathway (AID 743066; calls by dose curve). A general note: qHTS replaces the single test concentration by a dilution series.
Test [4] deals with Estrogen receptor (Homo sapiens) (UniProt P03372). The test is described as follows: qHTS assay to identify small molecule antagonists of the estrogen receptor alpha (ER-alpha) signaling pathway (AID 743069; active = well fitted curve in the direction sought with a large enough effect in the signal ratio in the repeat runs, not every such curve was filed as active; the % refers to the signal ratio). Summed up:
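A 17beta-estradiol challenge was applied right after compound transfer to ER-alpha-UAS-bla HEK293 cells previously kept in charcoal-stripped serum. Plates stood 18 hr at 37C and 5% CO2; fluorescence was read following 2 hr FRET substrate loading at room temperature.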

A short description of test [5]: qHTS assay to identify small molecule antagonists of the estrogen receptor alpha (ER-alpha) signaling pathway - cell viability counter screen (AID 743074; calls by dose curve;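 note: HEK293 cells carrying ER-alpha-UAS-bla reporter stimulated with 17beta-estradiol; nearly all actives have a fitted effect of over 45% in size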).
Test [6] concerns the target Estrogen receptor (Homo sapiens) (UniProt P03372). The test is described as follows: qHTS assay to identify small molecule agonists of the estrogen receptor alpha (ER-alpha) signaling pathway (AID 743075; calls by dose curve;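 note: HEK293 GripTite cells with ER-alpha and UAS-driven beta-lactamase reporter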).
The target is the same in test [7]. The test is described as follows: qHTS assay to identify small molecule agonists of the estrogen receptor alpha (ER-alpha) signaling pathway using the BG1 cell line (AID 743079). Note: nearly all actives have a fitted effect of over 20% in size. Note: potency is the fitted concentration of half-maximal effect.
Test [8] is described as follows: qHTS assay to identify small molecule antagonists of the estrogen receptor alpha (ER-alpha) signaling pathway using the BG1 cell line (AID 743080; calls by dose curve;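 note: BG1 cells stimulated with 17beta-estradiol alongside compound; series mostly up to about 70 µM; nearly all actives have a fitted effect of over 25% in size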). In outline:
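Luminescence from a 4×ERE-luciferase reporter in BG1-Luc-4E2 cells served as read-out. Cells, pre-cultured 5 days in stripped-serum phenol-red-free medium, were exposed to compound with 17beta-estradiol co-stimulation for 21.5 h at 37 C.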

The nature of test [9]: qHTS assay to identify small molecule antagonists of the estrogen receptor alpha (ER-alpha) signaling pathway using the BG1 cell line - cell viability counter screen (AID 743081).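 Note: compound given together with 17beta-estradiol as the ER stimulus; nearly all actives have a fitted effect of over 45% in size.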 Note: potency is the fitted concentration of half-maximal effect.
The target of a further test is Aromatase (Homo sapiens) (UniProt P11511). Kind of test: qHTS assay to identify aromatase inhibitors (AID 743083). Note: series mostly up to about 70 µM; nearly all actives have a fitted effect of over 55% in size.
Sequence of Aromatase (Homo sapiens) (P11511 whole entry, looked up): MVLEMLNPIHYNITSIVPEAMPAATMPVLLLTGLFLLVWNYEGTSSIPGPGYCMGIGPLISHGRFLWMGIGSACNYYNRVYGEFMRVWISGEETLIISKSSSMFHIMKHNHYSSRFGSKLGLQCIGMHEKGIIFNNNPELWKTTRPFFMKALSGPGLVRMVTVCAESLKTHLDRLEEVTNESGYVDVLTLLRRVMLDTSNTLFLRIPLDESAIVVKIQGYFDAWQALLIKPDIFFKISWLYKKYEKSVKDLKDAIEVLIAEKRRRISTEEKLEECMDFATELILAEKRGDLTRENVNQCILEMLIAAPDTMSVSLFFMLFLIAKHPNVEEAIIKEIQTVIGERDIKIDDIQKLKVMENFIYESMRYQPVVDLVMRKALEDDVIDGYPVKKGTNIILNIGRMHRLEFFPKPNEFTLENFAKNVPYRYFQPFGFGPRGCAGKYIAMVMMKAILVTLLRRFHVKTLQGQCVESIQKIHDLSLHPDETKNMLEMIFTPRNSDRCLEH

Sequence of Estrogen receptor (Homo sapiens) (P03372 whole entry, looked up): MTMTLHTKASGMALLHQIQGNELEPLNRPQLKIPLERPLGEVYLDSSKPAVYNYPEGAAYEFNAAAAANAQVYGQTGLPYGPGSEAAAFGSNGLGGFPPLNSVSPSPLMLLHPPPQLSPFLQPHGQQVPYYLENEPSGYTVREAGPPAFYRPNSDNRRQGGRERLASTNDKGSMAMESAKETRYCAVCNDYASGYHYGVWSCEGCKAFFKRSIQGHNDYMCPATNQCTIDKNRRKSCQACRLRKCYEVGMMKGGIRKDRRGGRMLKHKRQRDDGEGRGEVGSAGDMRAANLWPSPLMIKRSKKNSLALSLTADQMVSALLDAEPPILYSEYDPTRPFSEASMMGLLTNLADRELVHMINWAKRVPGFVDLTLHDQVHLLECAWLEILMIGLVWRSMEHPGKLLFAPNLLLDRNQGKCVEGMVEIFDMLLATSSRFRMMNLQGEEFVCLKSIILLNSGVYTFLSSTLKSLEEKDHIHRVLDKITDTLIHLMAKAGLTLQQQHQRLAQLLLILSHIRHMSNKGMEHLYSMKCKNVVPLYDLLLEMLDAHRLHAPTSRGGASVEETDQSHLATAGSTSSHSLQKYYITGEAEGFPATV

In the case of `OCCc1ccncc1`, the Potency result in test [1], in [2], in test [4], in test [6], in [7] and in [8] was “inactive” throughout. For the same compound, the Potency entry in [9] is “inactive”. The outcome in test [3] and in test [5] was inactive.
Turning to `NC(=O)c1ccccc1C(N)=O`, the Potency result in [1], in [2], in test [4], in test [6], in test [7] and in [8] was “inactive” throughout. Besides, the Potency result (in test [9]; in the test with Aromatase (Homo sapiens)) was “inactive” in each case. Besides, the compound was called inactive in test [3] and in [5].
On to `CCCC(=O)OCc1ccccc1`, for which the Potency result in [1], in [2], in test [4], in [6], in test [7] and in test [8] was “inactive” throughout. Further, the Potency entry (in [9]; with Aromatase (Homo sapiens)) was “inactive” in each case. Also, the result in [3] and in test [5] was inactive.
Regarding `O=C1c2ccccc2C(=O)C1c1ccc2cc(S(=O)(=O)O)cc(S(=O)(=O)O)c2n1`, the Potency is 33.1 µM (active) in [1] and 52.5 µM (active) in [9]. The Potency entry (in [2]; in test [4]; in test [6]; in [7]; in [8]; with Aromatase (Homo sapiens)) was “inactive” each time. The outcome in [3] and in test [5] was inactive.
For the compound `O=C(O)c1cc(C(=O)O)c(C(=O)O)cc1C(=O)O`, the Potency entry in test [1], in test [2], in [4], in test [6], in test [7] and in test [8] was “inactive” each time. The Potency result (in test [9]; with Aromatase (Homo sapiens)) was “inactive” throughout. For the same compound, the result in test [3] and in [5] was inactive.
On to `Cc1nc(C)c(C)nc1C`, for which the Potency result in test [1], in [2], in test [4], in test [6], in test [7] and in [8] was “inactive” throughout. Further, the Potency result (in [9]; with Aromatase (Homo sapiens)) was “inactive” throughout. The outcome in test [3] and in test [5] was inactive.
Consider `CCCC(=O)OCCC(C)C`, for which the Potency entry in test [1], in test [2], in [4], in [6], in [7] and in test [8] was “inactive” in each case. Besides, the Potency entry (in [9]; in the test with Aromatase (Homo sapiens)) was “inactive” in each case. Besides, the outcome in test [3] and in test [5] was inactive.
On to `CC(C)(C)c1ccc(CCC=O)cc1`, for which the Potency result in test [1], in test [2], in test [4], in test [6], in test [7] and in [9] was “inactive” each time. Also, the compound was called inactive in test [3] and in [5].
For `O=C(O)c1ccccc1-n1cc(C(=O)O)c(=O)c2cc(Nc3c(F)cc(F)cc3Cl)c(Cl)cc21`, the Potency entry in test [1], in test [2], in [4], in [6], in [7] and in [8] was “inactive” in each case. The Potency entry (in [9]; in the test with Aromatase (Homo sapiens)) was “inactive” each time. For the same compound, the compound was called inactive in [3] and in test [5].
For `COc1ccc(C(=O)Nc2ccccc2)cc1[N+](=O)[O-]`, the Potency result (in test [1]; in [2]; in test [4]; in test [6]; in [9]; in the test with Aromatase (Homo sapiens)) was “inactive” each time. The call in test [3] and in [5] was inactive. Besides, the Potency in test [7] is 3.09 µM (active).
Regarding `C/C(=C(\CCO)SS/C(CCO)=C(\C)N(C=O)Cc1cnc(C)nc1N)N(C=O)Cc1cnc(C)nc1N`, the Potency result in test [1], in test [2], in test [4], in test [6], in [7] and in test [8] was “inactive” each time. The Potency entry (in test [9]; with Aromatase (Homo sapiens)) was “inactive” throughout. In addition, the call in test [3] and in test [5] was inactive.
For the compound `O=C1C=CCCC1`, the Potency result in test [1], in test [2], in test [4], in [6], in test [7] and in test [8] was “inactive” in each case. In addition, the Potency entry (in test [9]; in the test with Aromatase (Homo sapiens)) was “inactive” in each case. Also, the compound was classed as inactive in [3] and in [5].
Consider `C=CCCC`, for which the Potency result in test [1], in test [2], in test [4], in test [6], in test [7] and in test [8] was “inactive” in each case. Besides, the Potency result (in [9]; in the test with Aromatase (Homo sapiens)) was “inactive” each time. Besides, the compound was called inactive in test [3] and in [5].
Consider `O=C(O)c1ccc2cc(O)ccc2c1`, for which the Potency entry (in test [1]; in test [2]; in test [6]; in test [8]; in test [9]; with Aromatase (Homo sapiens)) was “inactive” in each case. The result in test [3] and in [5] was inactive.
Regarding `CCOc1ccc(NC(C)=O)cc1N`, the Potency entry (in test [1]; in test [2]; in test [4]; in test [6]; in [9]; in the test with Aromatase (Homo sapiens)) was “inactive” in each case. Besides, the call in [3] and in [5] was inactive.
Consider `O=C(O)c1ccc2c(c1)nc(C(=O)NC1CCN(C3CC3)CC1)n2Cc1cc(-c2ccc(Cl)s2)on1`, for which the Potency result in [1], in [2], in test [6], in test [7], in test [8] and in test [9] was “inactive” each time. Moreover, the Potency entry with Aromatase (Homo sapiens) was “inactive”. Further, the outcome in test [3] and in test [5] was inactive.
`C[C@@H](O)[C@H]1C(=O)N2C(C(=O)O)=C(S[C@@H]3CN[C@H](CNS(N)(=O)=O)C3)[C@H](C)[C@H]12`: the Potency entry in [1], in test [2], in test [4], in test [6], in [8] and in [9] was “inactive” each time. The Potency entry with Aromatase (Homo sapiens) was “inactive”. The call in test [3] and in [5] was inactive.
Regarding `CCCCOC(=O)CC#N`, the Potency entry in test [1], in test [2], in test [6], in [7], in test [8] and in test [9] was “inactive” each time. In addition, the Potency result in the test with Aromatase (Homo sapiens) is “inactive”. The call in test [3] and in [5] was inactive.
In the case of `O=Cc1ccc(Cl)c([N+](=O)[O-])c1`, the Potency result in [1], in test [2], in test [6] and in test [9] was “inactive” each time. Besides, the compound was classed as inactive in test [3] and in test [5].
Consider `CCCCOC(=O)C(C)Oc1ccc(Oc2ccc(C(F)(F)F)cn2)cc1` (configuration not stated), for which the Potency result in [1], in test [2], in [6], in [7] and in test [9] was “inactive” throughout. In addition, the compound was called inactive in test [3] and in test [5].
As to `CCCCCCCCOCCCN`, the Potency in test [1] was 13.7 µM (active); in [2] it was 21.7 µM (active). Further, the outcome in test [3] and in test [5] was inactive. The Potency entry (in [6]; in [8]; in test [9]; with Aromatase (Homo sapiens)) was “inactive” throughout.
With `C=CC(=O)NC(C)(C)C`, the Potency entry (in test [1]; in test [2]; in [6]; in [7]; in test [9]; with Aromatase (Homo sapiens)) was “inactive” in each case. Further, the compound was called inactive in test [3] and in test [5].
As to `O=C1CCCN1CCO`, the Potency entry in [1], in [2], in test [6], in test [7], in test [8] and in test [9] was “inactive” in each case. In addition, the Potency result with Aromatase (Homo sapiens) was “inactive”. In addition, the call in test [3] and in test [5] was inactive.
Regarding `CCCC1CCOC(C)S1` (configuration not stated), the Potency entry (in test [1]; in test [2]; in [6]; in test [7]; in test [9]; with Aromatase (Homo sapiens)) was “inactive” in each case. Further, the call in test [3] and in test [5] was inactive.
For `CC1(C)CC(=O)CC(C)(C)N1`, the Potency entry in [1], in test [2], in test [6], in test [7], in test [8] and in test [9] was “inactive” in each case. In the test with Aromatase (Homo sapiens), the Potency entry was “inactive”. The outcome in [3] and in [5] was inactive.
As for `CC(C)=CCC[C@H](C)CCO`, the Potency result (in [1]; in test [2]; in [6]; in test [7]; in [9]; with Aromatase (Homo sapiens)) was “inactive” each time. Moreover, the call in [3] and in test [5] was inactive.

The values are drawn from PubChem BioAssay (Tox21).
